Inconclusive results are not listed. A call without a number means that no potency is given here. Activity calls are given as the source filed them. Unless noted, calls come from the whole dose curve.
Experiments:
[1] = target: Atrial natriuretic peptide receptor 1 (Homo sapiens) (UniProt P16066); assay: Natriuretic polypeptide receptor (hNpr1) antagonism - Pilot screen (AID 1347049);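 note: agonist-evoked cGMP luminescence read 20 min after hNppA addition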; note: potency is the fitted concentration of half-maximal effect
In short: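 HEK293 cells expressing hNpr1 and GloSensor cGMP luciferase, 1500/well, loaded with 2% GloSensor reagent 2 h, compound 30 min at room temperature; luminescence read before and 20 min after 0.1 nM hNppA stimulation.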

[2] = target: Atrial natriuretic peptide receptor 2 (Homo sapiens) (UniProt P20594); assay: Natriuretic polypeptide receptor (hNpr2) antagonism - Pilot subtype selectivity assay (AID 1347050); note: potency is the fitted concentration of half-maximal effect
In short: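 HEK293 cells expressing hNpr2 and a GloSensor cGMP luciferase sensor, 1500/well, preloaded 2 h with 2% GloSensor reagent, compound 30 min, then 1 nM hNppC for 20 min. Antagonism from luminescence after versus baseline pre-read; LOPAC in 1:5 titrations.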

[3] = NS1 protein of Zika virus - qHTS assay to identify small molecule inhibitors in human HEK 293 cells (AID 1347053; active = well fitted curve in the direction sought with a large enough effect; an effect the other way counts as inactive or inconclusive; note: nearly all actives have a fitted effect of over 55% in size; note: potency is the fitted concentration of half-maximal effect)
In short: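 HEK 293 cells, seeded 20 h at 37 C, were pretreated with compound 1 h, then infected with ZIKV MR766 (MOI = 0.5) for 24 h. NS1 was read by TR-FRET with two anti-NS1 antibodies, normalized to uninfected and infected wells.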

[4] = target: T1, Tyrosine-protein phosphatase non-receptor type substrate 1 (Homo sapiens) + Leukocyte surface antigen CD47 (Homo sapiens) (UniProt P78324+Q08722); assay: CD47-SIRPalpha protein protein interaction - LANCE assay qHTS validation (AID 1347057; active = well fitted curve in the direction sought with a large enough effect in the signal ratio, with a control signal flat, not every such curve was filed as active; the % refers to the signal ratio; note: potency is the fitted concentration of half-maximal effect)
In short: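 First, His-tagged CD47 and Eu-labelled anti-His antibody met the compound for 30 min; next, site-specifically biotinylated SIRPalpha was added for 30 min; finally streptavidin-APC was added before reading the TR-FRET ratio.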

[5] = target: T1, Tyrosine-protein phosphatase non-receptor type substrate 1 (Homo sapiens) + Leukocyte surface antigen CD47 (Homo sapiens); assay: CD47-SIRPalpha protein protein interaction - HTRF assay qHTS validation (AID 1347058; active = well fitted curve in the direction sought with a large enough effect in the signal ratio, not every such curve was filed as active; the % refers to the signal ratio;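 note: recombinant soluble extracellular CD47 with His tag and biotinylated SIRPalpha domains; series mostly up to about 38 µM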)
In short: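 TR-FRET read (Ch1/Ch2 ratio) of soluble extracellular CD47 and Avi-biotinylated SIRPalpha domains in PBS pH 7.4 with 0.05% IGEPAL; 7-point compound titration. Sequential 30 min room-temperature steps; non-biotinylated SIRPalpha as control inhibitor.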

[6] = Natriuretic polypeptide receptor (hNpr1) antagonism - Pilot counterscreen GloSensor control cell line (AID 1347045); note: potency is the fitted concentration of half-maximal effect
In short: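 HEK293 cells carrying the GloSensor cGMP sensor (GIP/pGS-40F) were loaded with 2% GloSensor reagent for 2 h, exposed to compounds for 30 min, and then stimulated with 50 uM sodium nitroprusside for 20 min at room temperature.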

[7] = target: Parathyroid hormone/parathyroid hormone-related peptide receptor (Homo sapiens) (UniProt Q03431); assay: qHTS for PTHR1 Agonists: Optimization Screen against the NCGC LOPAC library (AID 1347079; active = well fitted curve in the direction sought with a large enough effect; an effect the other way counts as inactive or inconclusive;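 note: GloSensor cAMP luminescence in HEK-293 GP2 cells expressing human PTHR1 with IBMX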)
In short: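 Compounds were tested across a qHTS titration. PTHR1-expressing GP2 cells report cAMP rises via GloSensor luminescence after 1 hr compound exposure at 37C with IBMX present.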

[8] = target: T1, Tyrosine-protein phosphatase non-receptor type substrate 1 (Homo sapiens) + Leukocyte surface antigen CD47 (Homo sapiens); assay: CD47-SIRPalpha protein protein interaction - Alpha assay qHTS validation (AID 1347059; active = well fitted curve in the direction sought with a large enough effect; an effect the other way counts as inactive or inconclusive;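 note: bead proximity luminescence from CD47 binding SIRPalpha after compound preincubation with SIRPalpha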; note: potency is the fitted concentration of half-maximal effect)
In short: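 Biotinylated Avi-tagged SIRPalpha (25 nM) preincubated 30 min with compound, then His-tagged CD47 (12.5 nM) added 30 min; AlphaScreen with Ni-NTA acceptor and streptavidin donor beads. PBS pH 7.4, 0.05% IGEPAL, room temperature; 7-point titrations.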

Parathyroid hormone/parathyroid hormone-related peptide receptor (Homo sapiens), sequence (Q03431 whole entry, looked up): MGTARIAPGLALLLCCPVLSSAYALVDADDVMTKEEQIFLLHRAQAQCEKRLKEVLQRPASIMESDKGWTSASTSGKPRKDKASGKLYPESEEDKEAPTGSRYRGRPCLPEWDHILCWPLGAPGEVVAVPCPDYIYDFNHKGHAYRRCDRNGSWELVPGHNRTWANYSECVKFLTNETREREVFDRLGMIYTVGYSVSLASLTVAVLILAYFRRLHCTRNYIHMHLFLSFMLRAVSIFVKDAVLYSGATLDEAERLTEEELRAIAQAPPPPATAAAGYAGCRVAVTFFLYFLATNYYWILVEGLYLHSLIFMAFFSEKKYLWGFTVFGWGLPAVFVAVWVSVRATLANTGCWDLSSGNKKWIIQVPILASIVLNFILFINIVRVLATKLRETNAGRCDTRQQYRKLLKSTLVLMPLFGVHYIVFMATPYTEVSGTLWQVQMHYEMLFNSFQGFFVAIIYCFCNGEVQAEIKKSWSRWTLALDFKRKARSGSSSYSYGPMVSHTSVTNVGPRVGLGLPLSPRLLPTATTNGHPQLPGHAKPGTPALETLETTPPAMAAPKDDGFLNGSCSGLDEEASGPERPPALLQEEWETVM
T1 sequence (P78324 whole entry, looked up): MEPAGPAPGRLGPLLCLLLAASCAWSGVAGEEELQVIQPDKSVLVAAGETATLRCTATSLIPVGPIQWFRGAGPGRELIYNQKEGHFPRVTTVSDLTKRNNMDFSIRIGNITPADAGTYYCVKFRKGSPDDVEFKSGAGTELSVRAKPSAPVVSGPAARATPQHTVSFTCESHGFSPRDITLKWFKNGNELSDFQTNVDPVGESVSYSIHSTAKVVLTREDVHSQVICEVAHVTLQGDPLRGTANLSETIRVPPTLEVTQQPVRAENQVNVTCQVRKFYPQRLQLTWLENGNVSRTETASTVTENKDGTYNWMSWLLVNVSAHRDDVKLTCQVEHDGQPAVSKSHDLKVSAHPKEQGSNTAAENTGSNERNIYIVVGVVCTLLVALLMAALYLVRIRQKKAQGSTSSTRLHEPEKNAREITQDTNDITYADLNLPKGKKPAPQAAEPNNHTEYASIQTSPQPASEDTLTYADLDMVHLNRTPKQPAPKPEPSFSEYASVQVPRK
T1 sequence (Q08722 whole entry, looked up): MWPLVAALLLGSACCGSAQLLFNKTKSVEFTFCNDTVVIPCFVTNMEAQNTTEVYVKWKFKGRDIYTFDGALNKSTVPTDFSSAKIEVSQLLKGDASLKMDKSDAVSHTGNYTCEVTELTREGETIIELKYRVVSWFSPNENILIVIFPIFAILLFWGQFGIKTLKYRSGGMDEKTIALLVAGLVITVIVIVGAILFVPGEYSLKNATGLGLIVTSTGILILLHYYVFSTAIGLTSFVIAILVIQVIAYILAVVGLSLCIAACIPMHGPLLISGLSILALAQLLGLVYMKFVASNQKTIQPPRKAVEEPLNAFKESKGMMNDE
Atrial natriuretic peptide receptor 2 (Homo sapiens), sequence (P20594 whole entry, looked up): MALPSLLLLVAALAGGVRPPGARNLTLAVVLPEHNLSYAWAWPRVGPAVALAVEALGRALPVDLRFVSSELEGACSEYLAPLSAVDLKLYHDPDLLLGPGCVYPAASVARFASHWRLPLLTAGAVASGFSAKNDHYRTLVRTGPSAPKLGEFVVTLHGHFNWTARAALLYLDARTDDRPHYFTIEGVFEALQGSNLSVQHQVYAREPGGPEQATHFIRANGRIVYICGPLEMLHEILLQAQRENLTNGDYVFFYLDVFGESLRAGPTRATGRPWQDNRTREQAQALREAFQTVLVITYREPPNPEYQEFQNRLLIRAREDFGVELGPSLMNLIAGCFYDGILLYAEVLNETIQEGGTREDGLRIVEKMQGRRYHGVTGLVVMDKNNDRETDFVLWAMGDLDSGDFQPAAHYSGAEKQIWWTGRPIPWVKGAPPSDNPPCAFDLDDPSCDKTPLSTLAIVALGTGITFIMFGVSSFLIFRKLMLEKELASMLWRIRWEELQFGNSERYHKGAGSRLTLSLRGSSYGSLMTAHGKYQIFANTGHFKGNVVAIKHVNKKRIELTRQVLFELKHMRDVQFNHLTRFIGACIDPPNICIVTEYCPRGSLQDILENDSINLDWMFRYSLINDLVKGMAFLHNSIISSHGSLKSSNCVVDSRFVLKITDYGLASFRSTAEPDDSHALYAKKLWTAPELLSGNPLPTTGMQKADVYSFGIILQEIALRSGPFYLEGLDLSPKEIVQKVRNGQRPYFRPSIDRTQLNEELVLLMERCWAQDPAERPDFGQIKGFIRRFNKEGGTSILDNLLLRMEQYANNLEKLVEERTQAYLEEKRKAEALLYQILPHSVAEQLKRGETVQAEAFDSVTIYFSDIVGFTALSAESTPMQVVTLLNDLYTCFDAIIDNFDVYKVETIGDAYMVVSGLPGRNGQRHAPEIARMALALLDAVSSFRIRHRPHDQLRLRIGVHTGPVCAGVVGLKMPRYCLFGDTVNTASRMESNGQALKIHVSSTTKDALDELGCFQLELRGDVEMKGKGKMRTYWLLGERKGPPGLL
Atrial natriuretic peptide receptor 1 (Homo sapiens), sequence (P16066 whole entry, looked up): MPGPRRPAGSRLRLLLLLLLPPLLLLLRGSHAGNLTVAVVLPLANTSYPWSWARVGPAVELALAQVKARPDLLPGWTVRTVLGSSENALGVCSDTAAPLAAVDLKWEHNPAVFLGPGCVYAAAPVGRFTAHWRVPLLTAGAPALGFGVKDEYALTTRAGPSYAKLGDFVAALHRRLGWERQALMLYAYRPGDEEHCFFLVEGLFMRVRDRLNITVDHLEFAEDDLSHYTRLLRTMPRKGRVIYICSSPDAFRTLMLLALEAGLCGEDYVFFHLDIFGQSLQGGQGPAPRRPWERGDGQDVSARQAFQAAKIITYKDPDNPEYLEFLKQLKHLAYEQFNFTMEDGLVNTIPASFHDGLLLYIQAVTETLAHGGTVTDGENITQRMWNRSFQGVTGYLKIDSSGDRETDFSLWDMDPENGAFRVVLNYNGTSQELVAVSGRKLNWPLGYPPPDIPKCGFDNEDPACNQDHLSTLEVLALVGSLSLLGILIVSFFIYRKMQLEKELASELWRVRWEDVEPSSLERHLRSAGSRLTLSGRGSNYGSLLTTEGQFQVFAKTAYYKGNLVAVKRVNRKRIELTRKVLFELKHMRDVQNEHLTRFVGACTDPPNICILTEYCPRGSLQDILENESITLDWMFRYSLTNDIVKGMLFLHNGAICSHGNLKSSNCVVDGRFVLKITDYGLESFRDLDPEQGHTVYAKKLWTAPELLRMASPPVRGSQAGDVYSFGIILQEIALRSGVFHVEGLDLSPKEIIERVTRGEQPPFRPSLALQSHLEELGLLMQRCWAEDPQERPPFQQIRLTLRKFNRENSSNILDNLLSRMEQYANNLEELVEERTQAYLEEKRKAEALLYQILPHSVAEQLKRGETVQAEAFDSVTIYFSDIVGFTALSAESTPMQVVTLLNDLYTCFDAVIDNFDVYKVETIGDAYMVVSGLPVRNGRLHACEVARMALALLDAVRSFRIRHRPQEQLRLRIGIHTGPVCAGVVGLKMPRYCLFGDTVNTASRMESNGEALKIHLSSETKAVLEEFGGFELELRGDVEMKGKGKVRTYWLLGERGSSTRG

In the case of COc1ccc2c(c1)CCC1C2CC[C@@]2(C)C1CC[C@@H]2NCCCCCCN1C(=O)CCC1=O (stereo partly drawn), the Potency [1] is reported as “inactive”, the Potency [2] is reported as “inactive” and the Potency [3] is reported as “inactive”. For the same compound, the Potency [4] was “inactive” and the outcome [5] was “inactive”.
For Oc1cc(O)cc(/C=C/c2ccc(O)c(O)c2)c1, the Potency [6] was 11.7 µM (active), the Potency [3] was “inactive” and the Potency [4] was “inactive”. The Potency [7] was “inactive”.
With O=C1C(SCCO)=C(SCCO)C(=O)c2ccccc21 the Potency [6] was 2.07 µM (active), the Potency [1] was 5.36 µM (active) and the Potency [2] was 2.93 µM (active). The Potency [7] was “inactive”.
For CCCn1c(=O)c2[nH]c(-c3ccc(OCC(=O)NCCN)cc3)nc2n(CCC)c1=O, the Potency [6] was “inactive”, the Potency [1] was “inactive” and the Potency [2] was “inactive”. The Potency [7] was “inactive”.
For COc1cc2nc(N3CCN(C(=O)OCc4ccccc4)C(C(=O)NC(C)(C)C)C3)nc(N)c2cc1OC (stereo not drawn), the Potency [6] was “inactive”, the Potency [2] was “inactive” and the Potency [7] was “inactive”.
For NCCCCC(=O)O, the Potency [1] was “inactive”, the Potency [2] was “inactive” and the Potency [3] was “inactive”.
For COC(=O)c1c(C)[nH]c(C)c1C(=O)c1ccccc1Cc1ccccc1, the Potency [1] was “inactive”, the Potency [2] was “inactive” and the Potency [3] was “inactive”. For the same compound, the Potency [4] was “inactive”, the outcome [5] was “inactive” and the Potency [8] was “inactive”. The Potency [7] was “inactive”.
In the case of N#C/C(=C\c1ccc(O)c(O)c1)C(=O)NCc1ccccc1, the Potency [1] is reported as “inactive” and the Potency [2] is reported as “inactive”.
With CN1CCc2cc(O)c(O)cc2C(c2ccccc2)C1 (stereo not drawn) the Potency [6] was “inactive”, the Potency [1] was “inactive” and the Potency [2] was “inactive”. The Potency [7] was “inactive”.
With CN(C)c1nc(N)c(C(=O)N=C(N)N)nc1Cl the Potency [1] was “inactive”, the Potency [2] was “inactive” and the Potency [3] was “inactive”.
With O=C(O)[C@@H]1C[C@@H](C(=O)O)N1 the Potency [6] was “inactive”, the Potency [1] was “inactive” and the Potency [2] was “inactive”. For the same compound, the Potency [7] was “inactive”.
In the case of c1cnc2c(c1)ccc1cccnc12, the Potency [1] is reported as “inactive”, the Potency [2] is reported as “inactive” and the Potency [3] is reported as 7.08 µM (active). For the same compound, the Potency [4] was “inactive”, the outcome [5] was “inactive” and the Potency [8] was 0.185 µM (active).
In the case of C[N+](C)(C)CC(=O)[O-], the Potency [6] is reported as “inactive”, the Potency [1] is reported as “inactive” and the Potency [2] is reported as “inactive”. The Potency [7] was “inactive”.
In the case of Cc1ccccc1CNc1ncnc2c1ncn2C1OC(CO)C(O)C1O (stereo not drawn), the Potency [6] is reported as “inactive”, the Potency [1] is reported as “inactive” and the Potency [2] is reported as “inactive”. For the same compound, the Potency [7] was “inactive”.
In the case of O=C(O)[C@@H]1C[C@H](C(=O)O)N1, the Potency [6] is reported as “inactive”, the Potency [1] is reported as “inactive” and the Potency [2] is reported as “inactive”. For the same compound, the Potency [7] was “inactive”.
In the case of NCCNC(=O)c1ncsc1-c1cccc(F)c1, the Potency [6] is reported as “inactive”, the Potency [1] is reported as “inactive” and the Potency [2] is reported as “inactive”. For the same compound, the Potency [7] was “inactive”.
In the case of CCCCCCCCc1ccc(-c2ccc(C(=O)O)cc2)cc1, the Potency [1] is reported as “inactive”, the Potency [2] is reported as “inactive” and the Potency [3] is reported as “inactive”.
With CCCCCCCCCCCCCCCCCCNC(=O)OCC(COP(=O)([O-])OCC[n+]1ccsc1)OC (stereo not drawn) the Potency [1] was “inactive” and the Potency [2] was “inactive”.
In the case of CC1CN(S(=O)(=O)c2cccc3cnccc23)CCN1 (stereo not drawn), the Potency [1] is reported as “inactive”, the Potency [2] is reported as “inactive” and the Potency [3] is reported as “inactive”. For the same compound, the Potency [4] was “inactive”, the outcome [5] was “inactive” and the Potency [8] was “inactive”.
With CCOC(=O)N1CCN(/[N+]([O-])=N/Oc2ccc([N+](=O)[O-])cc2[N+](=O)[O-])CC1 the Potency [6] was 5.21 µM (active), the Potency [2] was 10.4 µM (active) and the Potency [3] was “inactive”. The Potency [4] was “inactive” and the Potency [8] was “inactive”.
In the case of N=C(N)SCCc1ccc(CCSC(=N)N)cc1, the Potency [6] is reported as “inactive”, the Potency [1] is reported as “inactive” and the Potency [2] is reported as “inactive”. The Potency [7] was “inactive”.
In the case of Cc1ccc(C(=O)O[C@H](C(=O)O)[C@@H](OC(=O)c2ccc(C)cc2)C(=O)O)cc1 (tested in a mixture with another compound), the Potency [6] is reported as “inactive”, the Potency [2] is reported as “inactive” and the Potency [7] is reported as “inactive”.
With O=C(O)CC1CC(c2ccccc2)=NO1 (stereo not drawn) the Potency [6] was “inactive” and the Potency [2] was “inactive”.
For N.N.O=C(O)C1(C(=O)O)CCC1.[Pt], the Potency [6] was “inactive”, the Potency [1] was “inactive” and the Potency [2] was “inactive”. For the same compound, the Potency [7] was “inactive”.
For N[C@@H](CC(=O)O)C(=O)O, the Potency [1] was “inactive”, the Potency [2] was “inactive” and the Potency [3] was “inactive”.
For NC(=S)NCCC[C@H](N)C(=O)O, the Potency [6] was “inactive”, the Potency [1] was “inactive” and the Potency [2] was “inactive”. For the same compound, the Potency [7] was “inactive”.
In the case of O=C(c1ccc(OCCCc2cnc[nH]2)cc1)C1CC1, the Potency [1] is reported as “inactive”, the Potency [2] is reported as “inactive” and the Potency [3] is reported as “inactive”. The Potency [4] was “inactive”, the outcome [5] was “inactive” and the Potency [8] was “inactive”. The Potency [7] was “inactive”.
For O=C1NC(=O)/C(=C/c2ccc(-c3ccc(F)cc3O)o2)S1, the Potency [1] was “inactive”, the Potency [2] was “inactive” and the Potency [3] was “inactive”. For the same compound, the Potency [4] was “inactive” and the outcome [5] was “inactive”.
With Clc1ccc(N2CCN(Cc3cc4ccccn4n3)CC2)cc1 the Potency [2] was “inactive”, the Potency [3] was “inactive” and the Potency [4] was “inactive”. The outcome [5] was “inactive” and the Potency [7] was “inactive”.
In the case of CC[C@@H](C)[C@H]1O[C@]2(CC[C@H]1C)C[C@@H]1C[C@@H](CC=C(C)[C@@H](O[C@H]3C[C@H](OC)[C@@H](O[C@H]4C[C@H](OC)[C@@H](O)[C@H](C)O4)[C@H](C)O3)[C@@H](C)C=CC=C3CO[C@@H]4[C@H](O)C(C)=C[C@@H](C(=O)O1)[C@]34O)O2, the Potency [1] is reported as “inactive”, the Potency [2] is reported as “inactive” and the Potency [4] is reported as “inactive”. For the same compound, the outcome [5] was “inactive”, the Potency [8] was “inactive” and the Potency [7] was “inactive”.
With Oc1ccccc1O the Potency [1] was “inactive”, the Potency [2] was “inactive” and the Potency [3] was “inactive”. For the same compound, the Potency [7] was “inactive”.
For OCC1O[C@H]([S-])[C@H](O)[C@@H](O)[C@@H]1O.[Au+] (stereo partly drawn), the Potency [1] was “inactive”, the Potency [2] was “inactive” and the Potency [4] was 5.85 µM (active). The Potency [7] was “inactive”.
In the case of N.N.N.N.N.N.N.N.N.N.N.N.N.N.O.O.[Ru+4].[Ru+5].[Ru+5], the Potency [1] is reported as “inactive”, the Potency [2] is reported as “inactive” and the Potency [3] is reported as “inactive”. The Potency [7] was “inactive”.
With CCCCCCCCCCCCCCCCCC(=O)NCC(COP(=O)([O-])OCC[N+](C)(C)C)OCC (stereo not drawn) the Potency [1] was “inactive” and the Potency [7] was “inactive”.

Source: PubChem BioAssay (NCATS)
